Compound activity (PubChem)
An excerpt weighted towards active compounds, which were near 1.2% of everything screened.
NPR1 activator = GC-A (human) enzyme activation; P16066; HEK293 GC-A cells, cGMP TR-FRET, EC30 ANP; 0% at EC30 ANP, 100% saturating ANP; activation, % at 10 µM; actives 0.14% (n = 370,000); AID 1671463; in the data active = activation above about 40%
PLC-gamma1 inh = PLC-gamma1 (human) inhibition, primary screen; inhibition, % at 12.2 µM; actives 0.84% (n = 370,000); purified PLC-gamma1, fluorogenic substrate, fluorescence; AID 720700
Target sequence (P19174 whole entry, looked up): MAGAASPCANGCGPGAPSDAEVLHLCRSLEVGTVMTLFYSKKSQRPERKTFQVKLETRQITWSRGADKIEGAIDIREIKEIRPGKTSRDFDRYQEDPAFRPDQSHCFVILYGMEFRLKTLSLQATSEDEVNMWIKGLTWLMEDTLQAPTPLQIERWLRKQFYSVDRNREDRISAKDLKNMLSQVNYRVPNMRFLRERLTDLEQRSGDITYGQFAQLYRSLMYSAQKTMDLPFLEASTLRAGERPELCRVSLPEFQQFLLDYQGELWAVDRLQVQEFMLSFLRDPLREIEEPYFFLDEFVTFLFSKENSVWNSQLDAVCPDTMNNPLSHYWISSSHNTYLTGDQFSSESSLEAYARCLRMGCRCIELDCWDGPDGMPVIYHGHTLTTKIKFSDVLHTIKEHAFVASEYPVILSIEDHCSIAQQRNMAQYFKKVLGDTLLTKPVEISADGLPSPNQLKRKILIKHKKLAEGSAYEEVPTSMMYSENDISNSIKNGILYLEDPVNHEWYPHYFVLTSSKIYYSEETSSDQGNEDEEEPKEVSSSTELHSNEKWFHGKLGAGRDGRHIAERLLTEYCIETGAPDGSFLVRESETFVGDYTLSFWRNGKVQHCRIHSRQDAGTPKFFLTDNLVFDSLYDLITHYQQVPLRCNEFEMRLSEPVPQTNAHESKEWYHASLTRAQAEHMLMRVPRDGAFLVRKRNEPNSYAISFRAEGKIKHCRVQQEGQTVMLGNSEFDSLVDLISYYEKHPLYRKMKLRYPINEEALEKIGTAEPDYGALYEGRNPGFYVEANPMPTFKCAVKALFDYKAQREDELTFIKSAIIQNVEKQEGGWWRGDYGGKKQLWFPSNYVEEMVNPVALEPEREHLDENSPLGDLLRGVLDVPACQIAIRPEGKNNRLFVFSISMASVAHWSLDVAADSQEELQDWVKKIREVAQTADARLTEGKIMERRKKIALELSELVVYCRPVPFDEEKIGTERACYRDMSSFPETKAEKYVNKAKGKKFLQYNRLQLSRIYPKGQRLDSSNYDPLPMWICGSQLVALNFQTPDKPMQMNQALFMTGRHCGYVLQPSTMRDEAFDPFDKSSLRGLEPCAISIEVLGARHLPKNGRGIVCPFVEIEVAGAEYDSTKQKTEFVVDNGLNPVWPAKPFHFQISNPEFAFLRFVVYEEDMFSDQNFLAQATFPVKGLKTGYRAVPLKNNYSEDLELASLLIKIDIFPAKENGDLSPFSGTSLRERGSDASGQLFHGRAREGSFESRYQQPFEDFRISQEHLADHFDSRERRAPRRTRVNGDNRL
NPR2 activator = GC-B (human) receptor activation | P20594 | HEK293-GC-B cells, CNP EC30, cGMP TR-FRET; 0% at EC30 CNP, 100% saturating CNP | activation, % at 10 µM | actives 0.11% (n = 370,000);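 active = activation at 10 µM reaching about 35% in either raw or pattern-adjusted values, limit read from the data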
PLCb3 inh = PLC-beta3 (human) inhibition, primary screen | Purified PLC-beta3, fluorogenic substrate, fluorescence | inhibition, % at 12.2 µM | actives 0.18% (n = 370,000); in the data active = inhibition above about 11%
PLCgamma1 ctr = counter-screen for PLC-beta3 inhibitors: inhibitors of human PLC-gamma1. AID 743258. shares compounds with PLC-gamma1 inh. inhibition, % at 12.3 µM. actives 3.1% (n = 3,300). purified PLC-gamma1, fluorogenic substrate, fluorescence
PLCb3 confirm = human PLC-beta3 inhibition, confirmation; actives 1% (n = 3,300); inhibition, % at 12.3 µM; purified PLC-beta3, fluorogenic substrate fluorescence; shares compounds with PLC-gamma1 inh; in the data active = inhibition above about 11%
Each line names hits and unclear results; the compound was inactive in the other large screens (follow-up assays come after a bar, where shown). Cut-off read from the data, not from the text of the source, unless noted: active = inhibition above about 9.5%; inactive = the rest.

CN1C(=O)C(c2cn(C)c3ccccc23)(c2cn(C)c3ccccc23)c2cc(F)ccc21	none
Cc1nccn1CCOc1ccccc1Cl	PLC-gamma1 inh 10 | PLCgamma1 ctr inactive | PLCb3 confirm inactive
O=C(O)/C=C/C(=O)Nc1ccc(C2(c3ccc(NC(=O)/C=C/C(=O)O)cc3)c3ccccc3-c3ccccc32)cc1	none
NC1(CO)COC(c2ccccc2)OC1 (stereo not drawn)	PLCb3 inh 12 | PLCgamma1 ctr inactive | PLCb3 confirm inactive
O=C(O)c1cccc(Nc2cc(Cl)c3nonc3c2[N+](=O)[O-])c1	PLC-gamma1 inh 12.9 | PLCgamma1 ctr inactive | PLCb3 confirm inactive
CC(=O)c1cc2c(cc1NC(=O)CCNC(=O)c1ccccc1Cl)OCO2	none
CC(=O)Nc1ccc(S(=O)(=O)c2ccc(C)cc2)cc1	PLC-gamma1 inh 10 | PLCgamma1 ctr inactive | PLCb3 confirm inactive
CN(CC(=O)Nc1c(Cl)cccc1Cl)C(=O)c1ccc(NS(=O)(=O)c2ccc3[nH]c(=O)[nH]c3c2)cc1	none
N#CCOc1nc(N2CCOCC2)nc(N2CCOCC2)n1	PLC-gamma1 inh 10.0 | PLCgamma1 ctr inactive | PLCb3 confirm inactive
Cn1c(SCC(=O)Nc2ccc3c(c2)OCCO3)nnc1C1CC1	none
O=C1CCCC(O)=C1N=Nc1ccc2c(c1)OCO2	none
CCCNC(=O)Nc1ccc2c(c1)C(=O)N(C)[C@H]1CC[C@@H](CC(=O)OC)O[C@H]1CO2	none
COc1ccc(OCc2ccc(C(=O)O)cc2)cc1	PLC-gamma1 inh 9.9 | PLCgamma1 ctr inactive | PLCb3 confirm inactive
Cc1ccc(C(=O)Nc2ccc(Nc3ccccc3)cc2)cc1C	none
CC(Oc1ccc(C(=O)c2ccccc2)cc1)C(=O)N1CCOCC1 (stereo not drawn)	none
Cc1ccc(C(=O)NC2CCCC2)s1	PLC-gamma1 inh 10 | PLCgamma1 ctr inactive | PLCb3 confirm inactive
O=C(c1ccc(NC2=NC3CS(=O)(=O)CC3S2)cc1)N1CCN(c2ccccc2F)CC1 (stereo not drawn)	none
CC(=O)Nc1ccc(N2CC(C)(C)C2=O)cc1	PLC-gamma1 inh 13.0 | PLCgamma1 ctr inactive | PLCb3 confirm inactive
O=C(CSc1ccc2nnc(CCNC(=O)c3ccccc3)n2n1)NCc1ccco1	none
NS(=O)(=O)c1ccc(N/N=C/c2ccc(O)cc2O)c([N+](=O)[O-])c1	PLC-gamma1 inh 10 | PLCgamma1 ctr 12 | PLCb3 confirm 13
COc1ccc(C(=O)NCCc2nnc3ccc(SCC(=O)Nc4ccccc4)nn23)cc1	none
O=C(Nc1nc(N2C(=O)c3ccccc3C2=O)n(-c2ccccc2)n1)c1ccc(Cl)cc1	none
CCn1nc(C(=O)O)c(=O)c2cc3c(cc21)OCO3	PLC-gamma1 inh 10 | PLCgamma1 ctr inactive | PLCb3 confirm inactive
Cc1cccc(NC(=O)C2CC(=O)n3ncnc3N2)c1 (stereo not drawn)	none
CCc1cc(=O)[nH]c(SCCC(F)=C(F)F)n1	none
O=C(Nc1ccccc1)Nc1cccc(Cl)c1Cl	PLC-gamma1 inh 16 | PLCgamma1 ctr inactive | PLCb3 confirm inactive
CC(C)(C)c1ccc(CNc2nc(-c3ccccn3)nnc2-c2ccccc2)cc1	PLC-gamma1 inh 18 | PLCgamma1 ctr 14 | PLCb3 confirm 15
NC(=O)CC(NC(=O)Cc1cccc2ccccc12)c1ccc(NC2CCC2)c([N+](=O)[O-])c1 (stereo not drawn)	PLC-gamma1 inh 10 | PLCgamma1 ctr inactive | PLCb3 confirm inactive
COc1cccc(NC(=S)NCc2ccc(F)cc2)c1	none
COc1cccc(C2=NOC(C(=O)NCCCn3ccnc3)C2)c1 (stereo not drawn)	none
NC(=O)CC(NC(=O)Cc1cccc2ccccc12)c1ccc(N2CCC(N3CCCCC3)CC2)c([N+](=O)[O-])c1 (stereo not drawn)	none
COC(c1ccccc1)c1c(-c2ccccc2)nn(C)c1Cl (stereo not drawn)	none
O=C(Nc1ccc(C(F)(F)F)cc1[N+](=O)[O-])O[C@H]1[C@H](Cc2ccccc2)NS(=O)(=O)[C@H]2C[C@@H]3C=C[C@]12O3	PLC-gamma1 inh 12 | PLCgamma1 ctr inactive | PLCb3 confirm inactive
CCc1nc2sc3c(c2c(=O)n1N)CCC3	PLC-gamma1 inh 11 | PLCgamma1 ctr inactive | PLCb3 confirm inactive
CCOc1ccccc1Nc1nc(N)nc(CN(C)C2CCCCC2)n1	PLCb3 inh 12 | PLCgamma1 ctr inactive | PLCb3 confirm inactive
CCN1CCN(C(=S)Nc2ccc(Cl)cc2Cl)CC1	none
CC(C)Cc1ccc(S(=O)(=O)Nc2cccnc2)cc1	PLC-gamma1 inh 9.8 | PLCgamma1 ctr inactive | PLCb3 confirm inactive
Cc1[nH]c2ccccc2c1N=Nc1cc(C(=O)O)cc(C(=O)O)c1	PLC-gamma1 inh 11 | PLCgamma1 ctr inactive | PLCb3 confirm inactive
CCCOC(=O)c1ccc(OCC(O)CN2CCN(C(=O)c3ccccc3)CC2)cc1 (stereo not drawn)	none
Fc1ccccc1NC(=S)NC1CCCC1	none
O=C(Cc1csc(Nc2nc(=S)[nH]c3ccccc23)n1)N1CCN(c2cccc(C(F)(F)F)c2)CC1	none
O=C(C[n+]1cc(-c2ccc(F)cc2)n2c1CCC2)Nc1nc(-c2ccc(F)cc2)cs1	PLC-gamma1 inh 12 | PLCgamma1 ctr inactive | PLCb3 confirm inactive
Cc1ccc(CN(C)C(=O)c2ccc3c(c2)NC(=O)CS3)o1	none
COc1ccc(C(=O)OCC(=O)Nc2c(C)n(C)n(-c3ccccc3)c2=O)cc1	PLC-gamma1 inh 12 | PLCgamma1 ctr inactive | PLCb3 confirm inactive
CCCCn1c(SCC(=O)Nc2cc(C)[nH]n2)nc2ccsc2c1=O	none
Cc1nc2ccc(NC(=O)c3cccc(S(=O)(=O)N4CC(C)OC(C)C4)c3)cc2s1 (stereo not drawn)	none
CN(C(=O)COC(=O)c1ccc(CN2CCCC2=O)cc1)c1ccccc1	none
CCCCCCC(=O)Nc1ccc(Br)cn1	none
CC(=O)Nc1ccc(C(=O)CS(=O)(=O)c2ccc(C)cc2)cc1	none
O=C(Nn1cnnc1)C1Cc2ccccc2CN1S(=O)(=O)c1ccc(F)cc1 (stereo not drawn)	PLC-gamma1 inh 10 | PLCgamma1 ctr inactive | PLCb3 confirm inactive
Cc1cccc(NC(=O)CSc2nc(C)nc3c2c(=O)n(C)c(=O)n3C)c1	none
COc1ccc(CN(C)S(=O)(=O)c2ccc3c(c2)OCCO3)cc1	PLC-gamma1 inh 12 | PLCgamma1 ctr inactive | PLCb3 confirm inactive
COc1cccc(-c2ccc3ncnc(NCc4ccc5c(c4)OCO5)c3c2)c1	PLC-gamma1 inh 11, PLCb3 inh 12 | PLCgamma1 ctr inactive | PLCb3 confirm inactive
CC(C)(C)c1ccc(OC(=O)c2ccc3snnc3c2)cc1	PLC-gamma1 inh 10 | PLCgamma1 ctr inactive | PLCb3 confirm inactive
O=C(NCc1ccc(F)cc1)C(C(=O)NCc1ccc(F)cc1)c1ncc(C(F)(F)F)cc1Cl	PLC-gamma1 inh 13 | PLCgamma1 ctr inactive | PLCb3 confirm inactive
Cc1ccc(C)c(OCCCNCc2ccccc2)c1	PLC-gamma1 inh 15 | PLCgamma1 ctr inactive | PLCb3 confirm inactive
